Laboratory results as given in PubChem BioAssay (NCI).
About 79,000 compounds went through this panel and 15% of them were active in at least one assay; those are over-represented in the sample as a whole. Calls of active or inactive are those of the source. Rule as the data show it: active = growth inhibition above about 70%; inactive = the rest.

Tests used:
[1] = NCI Yeast Anticancer Drug Screen. Data for the rad50 strain (AID 155);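 also: 0% = growth of vehicle-only cultures of the same strain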; details: S. cerevisiae rad50 strain growth inhibition, hits give high values
Summary of the method: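 Inhibition values express reduced yeast growth in compound-treated cultures relative to vehicle-treated controls.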

[2] = NCI Yeast Anticancer Drug Screen. Data for the mec2-1 strain (AID 157); details: S. cerevisiae mec2-1 strain, hits give high values
Summary of the method: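 Test agents were screened against the mec2-1 yeast strain, with defined DNA repair or cell cycle alteration. Growth was scored as inhibition against vehicle-only controls.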

[3] = NCI Yeast Anticancer Drug Screen. Data for the sgs1 mgt1 strain (AID 161);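 also: 0% = growth of cultures given vehicle only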; details: S. cerevisiae sgs1 mgt1 strain, hits give high values
Summary of the method: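 Inhibition of yeast growth, normalised to vehicle-treated controls, is reported for a strain bearing genetic alterations in DNA damage repair.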

[4] = NCI Yeast Anticancer Drug Screen. Data for the cln2 rad14 strain (AID 165);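 also: 0% = growth equal to vehicle treated cultures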; details: S. cerevisiae cln2 rad14 strain, hits give high values
Summary of the method: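 Growth of compound-exposed yeast (cln2 rad14 genotype) measured and expressed as inhibition relative to vehicle.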

[5] = NCI Yeast Anticancer Drug Screen. Data for the bub3 strain (AID 167); details: S. cerevisiae bub3 mutant strain, hits give high values
Summary of the method: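 Steps: expose the mutant yeast strain to compound; grow alongside vehicle-treated cultures; measure growth; express inhibition against the vehicle cultures.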

[6] = NCI Yeast Anticancer Drug Screen. Data for the mlh1 rad18 strain (AID 175); details: S. cerevisiae mlh1 rad18 strain growth inhibition, hits give high values
Summary of the method: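 In this whole-cell yeast screen, a strain with altered DNA damage repair is challenged with compound, and its growth is measured against matched vehicle-treated controls.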

[7] = at 5.0 µM (retest, dose inferred, filed as 0.5)
[8] = at 50.0 µM (retest, dose inferred, filed as 5.0)

Measured: growth inhibition

Cc1cccc2c(CC(=O)O)cccc12
inactive: [1]; [7] -5% | [2]; [7] 7% | [3]; [7] 1% | [3]; at 50.0 µM 52.5% | [4]; [7] 19% | [4]; [8] 61% | [5]; [7] -1% | [6]; [7] 4%
active: [1]; [8] 78% | [1]; at 50.0 µM 78.7% | [2]; [8] 82% | [2]; at 50.0 µM 77.7% | [3]; [8] 81% | [4]; at 50.0 µM 71.8% | [5]; [8] 95% | [5]; at 50.0 µM 75% | [6]; [8] 88% | [6]; at 50.0 µM 78.5%

CCc1ccc(C(=O)O)cc1
active: [4]; at 50.0 µM 76.7%
inactive: [1]; [7] -2% | [1]; [8] -2% | [1]; at 50.0 µM 2.7% | [2]; [7] -2% | [2]; [8] -2% | [2]; at 50.0 µM -11.9% | [3]; [7] -1% | [3]; [8] 0% | [3]; at 50.0 µM -1.1% | [4]; [7] -5% | [4]; [8] -17% | [5]; [7] -6% | [5]; [8] 2% | [5]; at 50.0 µM -15.2% | [6]; [7] -5% | [6]; [8] -3% | [6]; at 50.0 µM 10%

OC(CBr)c1c(Br)ccc2ccccc12 (configuration not stated)
inactive: [1]; [7] 3% | [1]; [8] 65% | [1]; at 50.0 µM 53.6% | [2]; [7] -6% | [2]; at 50.0 µM 5.75% | [3]; [7] 3% | [3]; at 50.0 µM 48% | [4]; [7] -3% | [4]; [8] 65% | [4]; at 50.0 µM 32.9% | [5]; [7] -1% | [5]; at 50.0 µM 20.4% | [6]; [7] 20%
active: [2]; [8] 82% | [3]; [8] 77% | [5]; [8] 77% | [6]; [8] 90% | [6]; at 50.0 µM 74.7%

Cc1cc(N/N=C(\c2ccccc2)c2ccccn2)nc2ccccc12
active: [1]; [8] 91% | [1]; at 50.0 µM 96.9% | [2]; [8] 91% | [2]; at 50.0 µM 97.8% | [3]; [8] 83% | [3]; at 50.0 µM 96.5% | [4]; at 50.0 µM 97.6% | [5]; [8] 90% | [5]; at 50.0 µM 97.4% | [6]; [8] 92% | [6]; at 50.0 µM 97.5%
inactive: [1]; [7] 33% | [2]; [7] 10% | [3]; [7] 14% | [4]; [7] -7% | [4]; [8] 69% | [5]; [7] 19% | [6]; [7] 25%

O=c1c2ccccc2sc2c([N+](=O)[O-])ccc(NCCNCCO)c12
active: [1]; [8] 98% | [1]; at 50.0 µM 87.2% | [2]; [8] 99% | [2]; at 50.0 µM 92.1% | [3]; [8] 98% | [3]; at 50.0 µM 86.7% | [4]; [8] 98% | [4]; at 50.0 µM 87.2% | [5]; [8] 99% | [5]; at 50.0 µM 88.5%
inactive: [1]; [7] 57% | [2]; [7] 35% | [3]; [7] 18% | [4]; [7] 25% | [5]; [7] 21%

CC(=O)Nc1ccc(-c2nnc(SCC(=O)Nc3ccc([N+](=O)[O-])cc3)o2)cc1
inactive: [1]; [7] -1% | [1]; [8] 45% | [1]; at 50.0 µM 33.4% | [2]; [7] -8% | [2]; [8] 65% | [2]; at 50.0 µM 39.3% | [3]; [7] 0% | [3]; [8] 62% | [3]; at 50.0 µM 46% | [4]; [7] 4% | [4]; [8] 56% | [4]; at 50.0 µM -37.9% | [5]; [7] 11% | [6]; [7] 5% | [6]; at 50.0 µM 28.4%
active: [5]; [8] 92% | [5]; at 50.0 µM 82% | [6]; [8] 74%

CCCCCCC(C)OC(=O)c1ccccc1C(=O)O (configuration not stated)
inactive: [1]; [7] 7% | [1]; [8] 17% | [1]; at 50.0 µM 11.5% | [2]; [7] -11% | [2]; [8] 10% | [2]; at 50.0 µM 0.2% | [3]; [7] -6% | [3]; [8] 16% | [3]; at 50.0 µM 17.9% | [4]; [7] 6% | [4]; [8] 31% | [4]; at 50.0 µM 63.5% | [5]; [7] -3% | [5]; [8] 9% | [5]; at 50.0 µM 13.3% | [6]; [7] -13% | [6]; [8] 12% | [6]; at 50.0 µM 14.8%

COC(=Nc1ccccc1)SSC(C)C
active: [1]; [8] 77% | [1]; at 50.0 µM 84.5% | [2]; at 50.0 µM 86.8% | [3]; [8] 87% | [3]; at 50.0 µM 81.6% | [5]; [8] 92% | [5]; at 50.0 µM 86.2% | [6]; at 50.0 µM 85.5%
inactive: [1]; [7] 23% | [2]; [7] 19% | [2]; [8] 57% | [3]; [7] 38% | [4]; [7] 38% | [4]; [8] 66% | [4]; at 50.0 µM 46.4% | [5]; [7] 46% | [6]; [7] 21% | [6]; [8] 64%

Cc1ncn(-c2ccccc2O)c1C
inactive: [1]; [7] -3% | [1]; [8] 7% | [1]; at 50.0 µM -10.3% | [2]; [7] -8% | [2]; [8] -20% | [2]; at 50.0 µM 8.05% | [3]; [7] -7% | [3]; [8] -14% | [3]; at 50.0 µM -28.7% | [4]; [7] -2% | [4]; [8] -8% | [4]; at 50.0 µM 31.7% | [5]; [7] -3% | [5]; [8] -27% | [5]; at 50.0 µM -5.75% | [6]; [7] -9% | [6]; [8] 9% | [6]; at 50.0 µM -28.3%

O=CC1(c2ccc(Cl)cc2)NC(=O)NC1=O (configuration not stated)
active: [4]; at 50.0 µM 83%
inactive: [1]; [7] -1% | [1]; [8] 1% | [1]; at 50.0 µM 3.45% | [2]; [7] -1% | [2]; [8] -3% | [2]; at 50.0 µM -1.7% | [3]; [7] 2% | [3]; [8] 2% | [3]; at 50.0 µM -9.45% | [4]; [7] 3% | [4]; [8] -14% | [5]; [7] -1% | [5]; [8] -1% | [5]; at 50.0 µM -10.3% | [6]; [7] -5% | [6]; [8] -4% | [6]; at 50.0 µM 3.35%
